The values below come from PubChem BioAssay.

A short description of assay [1]: optical density shifts of acrAB sulA E. coli – strain DRC41, OD650, 48 h, E. coli filamentation inducer project, primary screen (AID 1152).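 Note: E. coli MC1000 strain DRC41 lacking acrAB efflux pump and sulA.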 Conditions: higher = more signal, called active from +8 up or from −8 down.
Assay [2] in a line: probe aLefty1 binding on compound microarray – biochemical, small-molecule microarray, 635/667 nm fluorescence, primary screen (AID 1153).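 Note: score merges spot fluorescence with signal-to-noise ratio from the scanned slide images.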 Conditions: higher = more signal.
Assay [3] is described as follows: plasmodial surface anion channel blockers, osmotic lysis – cell-based, P. falciparum Indochina, OD700, 1 h, primary screen (AID 1154). Conditions: P. falciparum Indochina infected RBC osmotic lysis, higher = more signal, called active from +8 up or from −8 down.
Assay [4] can be described thus: plasmodial surface anion channel blockers, osmotic lysis – cell-based, P. falciparum Indochina, OD700, 2 h, primary screen (AID 1155).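 Note: lysis reports solute entry through the parasite surface anion channel PSAC.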 The settings on record: P. falciparum Indochina infected erythrocytes, higher = more signal, called active from +8 up or from −8 down.
The nature of assay [5]: changes in parasitized red cell lysis, either direction – P. falciparum Indochina, OD700, 3 h, PSAC antagonist project, primary screen (AID 1156). The settings on record: P. falciparum-infected erythrocytes, osmotic lysis, higher = more signal, called active from +8 up or from −8 down.
Assay [6] can be described thus: plasmodial surface anion channel blockers, osmotic lysis – cell-based, P. falciparum Indochina, OD700, 18 h, primary screen (AID 1157). Conditions: P. falciparum Indochina infected erythrocytes, osmotic lysis OD700, 18 h; higher = more signal, called active from +8 up or from −8 down.
Assay [7] is described as follows: S6 kinase pathway phospho-S6 level changes – cell-based, A549, cytoblot, luminescence, serum-stimulated, primary screen (AID 1158).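 Note: serum-stimulated A549 lung adenocarcinoma cells; signal is phosphorylated S6 detected by cytoblot immunostaining with HRP secondary.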 Conditions: 5 h, higher = more signal.
For assay [8], the target named is NADPH oxidase 2 (Homo sapiens) (UniProt P04839). Kind of assay: compounds shifting NOX2 Amplex Red fluorescence – cell-based, HEK293-NOX2, PMA-stimulated, NOX inhibitor project, primary screen (AID 1159). Note: test concentration not given here. Conditions: 45 min, higher = more signal, called active from +8 up or from −8 down.
Sequence of NADPH oxidase 2 (Homo sapiens) (P04839 whole entry, looked up): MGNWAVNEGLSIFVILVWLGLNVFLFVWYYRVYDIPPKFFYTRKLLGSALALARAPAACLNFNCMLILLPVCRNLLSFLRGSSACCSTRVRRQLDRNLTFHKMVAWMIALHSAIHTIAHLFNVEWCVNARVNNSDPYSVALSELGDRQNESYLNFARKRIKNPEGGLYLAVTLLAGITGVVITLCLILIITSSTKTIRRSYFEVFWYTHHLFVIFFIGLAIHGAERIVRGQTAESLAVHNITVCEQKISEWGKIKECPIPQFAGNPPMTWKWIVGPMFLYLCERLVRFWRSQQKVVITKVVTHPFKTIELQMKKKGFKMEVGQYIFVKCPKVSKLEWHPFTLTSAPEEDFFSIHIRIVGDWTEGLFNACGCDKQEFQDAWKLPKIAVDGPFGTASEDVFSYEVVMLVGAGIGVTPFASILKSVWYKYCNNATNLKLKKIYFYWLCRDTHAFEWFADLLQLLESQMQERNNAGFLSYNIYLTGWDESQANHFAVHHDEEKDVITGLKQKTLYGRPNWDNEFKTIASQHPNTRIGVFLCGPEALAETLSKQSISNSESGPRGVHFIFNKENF
The target in assay [9] is NADPH oxidase 4 (Homo sapiens) (UniProt Q9NPH5). Description: compounds shifting NOX4 Amplex Red fluorescence – cell-based, HEK293-NOX4, tetracycline-induced, NOX inhibitor project, primary screen (AID 1160). The settings on record: HEK293-NOX4, Amplex Red H2O2 fluorescence, 45 min; higher = more signal, called active from +8 up or from −8 down.
Sequence of NADPH oxidase 4 (Homo sapiens) (Q9NPH5 whole entry, looked up): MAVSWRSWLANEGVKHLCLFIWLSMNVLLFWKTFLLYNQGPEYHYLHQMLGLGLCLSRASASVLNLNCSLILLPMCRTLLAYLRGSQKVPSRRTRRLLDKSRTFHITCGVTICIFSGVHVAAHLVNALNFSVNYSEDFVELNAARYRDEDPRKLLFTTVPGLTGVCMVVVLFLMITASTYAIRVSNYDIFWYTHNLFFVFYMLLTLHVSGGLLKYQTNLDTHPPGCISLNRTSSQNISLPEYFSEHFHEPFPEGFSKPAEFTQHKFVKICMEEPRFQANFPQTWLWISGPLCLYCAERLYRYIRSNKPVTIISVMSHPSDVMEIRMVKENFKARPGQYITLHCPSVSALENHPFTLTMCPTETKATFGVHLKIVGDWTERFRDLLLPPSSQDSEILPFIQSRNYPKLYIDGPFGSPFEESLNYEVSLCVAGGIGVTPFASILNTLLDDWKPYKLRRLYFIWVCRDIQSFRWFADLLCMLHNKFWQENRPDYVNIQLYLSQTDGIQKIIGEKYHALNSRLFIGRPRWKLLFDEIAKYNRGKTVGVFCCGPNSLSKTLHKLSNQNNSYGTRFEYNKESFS
Assay [10] has as its target NADPH oxidase 5 (Homo sapiens) (UniProt Q96PH1). Description: compounds shifting NOX5 Amplex Red fluorescence – cell-based, HEK293-NOX5, NOX inhibitor project, primary screen (AID 1161). Conditions: HEK293-NOX5, ionomycin, 45 min, higher = more signal.
Assay [11] is described as follows: compound effects on lung adenocarcinoma cell viability – A549, calcein-AM fluorescence, 48 h, basal, profiling panel (AID 1162). Note: test concentration not given here. Conditions: higher = more signal.
The nature of assay [12]: compound effects on differentiated 3T3-L1 adipocyte viability – cell-based, 3T3-L1 adipocytes, calcein-AM fluorescence, 48 h, basal, profiling panel (AID 1163). Note: test concentration not given here. The settings on record: 3T3-L1 adipocytes viability, higher = more signal.
Assay [13] is described as follows: compound effects on hepatocellular carcinoma cell viability – HepG2, calcein-AM fluorescence, 48 h, basal, profiling panel (AID 1164). Note: test concentration not given here. Conditions: higher = more signal.
Assay [14] is described as follows: compound effects on multiple myeloma cell viability – MM1S, calcein-AM fluorescence, 48 h, basal, profiling panel (AID 1165).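 Note: viability of MM1S multiple myeloma cells under basal unstimulated conditions; test concentration not given here.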 The settings on record: higher = more signal.
A short description of assay [15]: calcein-AM signal in unstimulated myeloma cells – cell-based, calcein-AM fluorescence, 48 h, PK04 Diversity Set, profiling panel (AID 1166).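 Note: cells grown under basal conditions without added stimulus; test concentration not given here.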 Conditions: RPMI8226 myeloma viability, higher = more signal.
The nature of assay [16]: JC-1 mitochondrial signal, unstimulated HepG2 cells – cell-based, JC-1 fluorescence, 24 h, 100 nL compound, profiling panel (AID 1167). Note: test concentration not given here. Conditions: HepG2 mitochondrial potential, higher = more signal.
The nature of assay [17]: JC-1 mitochondrial signal, unstimulated adipocytes – cell-based, JC-1 fluorescence, 3T3-L1 adipocytes, 24 h, 100 nL compound, profiling panel (AID 1168). Note: test concentration not given here. The settings on record: JC-1 mitochondrial fluorescence, higher = more signal, called active from +8 up or from −8 down.
A short description of assay [18]: JC-1 mitochondrial signal, unstimulated myeloma cells – cell-based, JC-1 fluorescence, RPMI8226, 24 h, 100 nL compound, profiling panel (AID 1169). Note: test concentration not given here. Conditions: JC-1 mitochondrial potential fluorescence, higher = more signal.
A short description of assay [19]: JC-1 mitochondrial signal, unstimulated MM1S myeloma – cell-based, JC-1 fluorescence, 24 h, 100 nL compound, profiling panel (AID 1170). Note: test concentration not given here. The settings on record: MM1S mitochondrial potential, higher = more signal.
Assay [20] is described as follows: resazurin metabolic signal in A549 cells – cell-based, resazurin fluorescence, 24 h, PK04 Diversity Set, profiling panel (AID 1171). Note: test concentration not given here. Conditions: A549 viability, higher = more signal, called active from +8 up or from −8 down. (In general: Resazurin is reduced to fluorescent resorufin, in cell work by metabolically active cells.)

The structures appear in SMILES notation. The source made the active and inactive calls.

Sequence of NADPH oxidase 5 (Homo sapiens) (Q96PH1 whole entry, looked up): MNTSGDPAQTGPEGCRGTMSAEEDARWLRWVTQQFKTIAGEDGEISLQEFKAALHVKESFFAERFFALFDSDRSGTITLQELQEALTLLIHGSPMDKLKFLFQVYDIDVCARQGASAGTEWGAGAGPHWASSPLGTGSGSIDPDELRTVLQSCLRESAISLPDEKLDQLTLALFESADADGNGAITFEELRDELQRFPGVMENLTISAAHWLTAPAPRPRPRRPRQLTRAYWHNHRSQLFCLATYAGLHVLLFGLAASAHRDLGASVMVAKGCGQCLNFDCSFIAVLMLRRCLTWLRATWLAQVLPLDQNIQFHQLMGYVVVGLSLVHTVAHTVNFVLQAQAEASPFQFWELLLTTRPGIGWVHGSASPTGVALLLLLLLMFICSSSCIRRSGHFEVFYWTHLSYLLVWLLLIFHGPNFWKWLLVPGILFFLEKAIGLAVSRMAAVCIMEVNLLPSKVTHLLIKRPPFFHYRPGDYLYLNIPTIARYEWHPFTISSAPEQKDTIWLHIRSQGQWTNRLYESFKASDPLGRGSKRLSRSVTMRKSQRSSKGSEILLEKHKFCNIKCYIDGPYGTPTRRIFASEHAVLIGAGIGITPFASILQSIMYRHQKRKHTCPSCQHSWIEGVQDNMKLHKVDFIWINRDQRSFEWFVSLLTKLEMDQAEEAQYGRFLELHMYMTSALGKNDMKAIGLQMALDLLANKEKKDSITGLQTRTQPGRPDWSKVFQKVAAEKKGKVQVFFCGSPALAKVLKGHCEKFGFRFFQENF

As to `Cc1ccc(S[C@]2(C(=O)NCCCN(C)C)CC(=O)N(Cc3cc(C(F)(F)F)cc(C(F)(F)F)c3)[C@@H]2c2ccc(CO)cc2)cc1`, the z-score is -0.48 (inactive) in assay [1]; 1.24 (inactive) in [3]; 0.0808 (inactive) in assay [4]; -0.0534 (inactive) in assay [5]; 0.327 (inactive) in assay [6]; 1.11 in [7]. The z-score in assay [8] was -0.373 (inactive); in [9], 0.414 (inactive); in assay [10], 0.942; in assay [11], -0.159; in [12], 0.374; in assay [13], -0.767. In addition, the z-score in [14] was -0.47; in assay [15], 0.51; in assay [16], 0.263; in assay [17], -0.849 (inactive); in assay [18], 0.199; in assay [19], 0.339. Moreover, in [20], the z-score was -0.106 (inactive). In [2], the composite z-score is -0.506.
For `C=CCNC(=O)[C@H]1[C@@H]2C(=O)O[C@@H](c3ccccc3)[C@@H](c3ccccc3)N2[C@@H](c2ccccc2OCCO)[C@]12C(=O)Nc1ccc(C#CCC(C(=O)OC)C(=O)OC)cc12`, the z-score is 0.0038 (inactive) in assay [1]; 5.08 (inactive) in [3]; 1.84 (inactive) in assay [4]; -0.223 (inactive) in [5]; 0.909 (inactive) in [6]; -0.318 in assay [7]. Besides, the z-score in [8] is 1.62 (inactive); in assay [9], 0.834 (inactive); in [10], 1.5; in assay [11], 0.246; in assay [12], -0.72; in assay [13], -0.845. The z-score is -3.34 in assay [14]; -4.63 in assay [15]; -0.64 in [16]; 2.62 (inactive) in assay [17]; -1.32 in assay [18]; -2.23 in assay [19]. Further, the z-score in assay [20] was 0.545 (inactive). In [2], this compound returned a composite z-score of 0.924.
On to `Cc1ccc([C@@H]2C[C@@H](Sc3ccccc3)[C@H](C(=O)O)CN2S(=O)(=O)c2ccc(C)cc2)cc1`, for which the z-score in assay [1] was -1.07 (inactive); in assay [3], 1.87 (inactive); in assay [4], 0.835 (inactive); in [5], -1.16 (inactive); in assay [6], 0.759 (inactive); in assay [7], -0.512. Further, the z-score in assay [8] is 2.06 (inactive); in [9], -1.97 (inactive); in assay [10], -0.41; in assay [11], -0.687; in assay [12], 0.154; in assay [13], -0.316. Further, the z-score was -0.681 in assay [14]; -3.33 in [15]; -1.2 in assay [16]; -0.183 (inactive) in assay [17]; -0.268 in assay [18]; 0.928 in [19]. In addition, in assay [20], the z-score is 0.39 (inactive). The composite z-score in assay [2] was determined as 0.481.
For the compound `C[N+](C)(C)CCCCNC(=O)[C@@H]1C[C@@H]2C(=O)N[C@@H](Cc3ccccc3)C(=O)N2[C@@H]1c1cccc(OCCO)c1`, the z-score in assay [1] was 1.04 (inactive); in assay [3] it was 3.16 (inactive); in [4], 0.469 (inactive); in assay [5], -1.44 (inactive); in assay [6], 0.13 (inactive); in [7], 1.91. The z-score in [8] is -0.682 (inactive); in assay [9], -0.331 (inactive); in assay [10], 0.856; in assay [11] it was 1.49; in assay [12] it was -0.764; in assay [13], 0.215. In addition, the z-score in assay [14] was 0.367; in assay [15], 0.0971; in assay [16], 1.58; in assay [17] it was 0.924 (inactive); in assay [18], 0.219; in assay [19], -0.493. In addition, in assay [20], the z-score is -0.337 (inactive). In assay [2], this compound yielded a composite z-score of -0.0094.
As for `[N-]=[N+]=Nc1ccccc1[C@H]1OC(c2ccc(OCCCO)cc2)=N[C@@]1(CCS(=O)(=O)c1ccccc1)C(N)=O`, the z-score in assay [1] was 0.613 (inactive); in assay [3], 32 (active); in [4], 28.1 (active); in assay [5], 1.48 (inactive); in [6], 2.16 (inactive); in assay [7], -0.0187. Also, the z-score in [8] was 0.178 (inactive); in [9] it was 0.067 (inactive); in [10] it was -0.909; in assay [11] it was 0.0833; in assay [12], 0.733; in assay [13] it was 0.0844. In addition, the z-score was -0.57 in assay [14]; 0.0418 in assay [15]; -0.93 in assay [16]; -0.235 (inactive) in [17]; -1.07 in [18]; 0.296 in [19]. Besides, the z-score in assay [20] was 0.985 (inactive). In assay [2], the composite z-score was determined as 0.138.
`C=CC[C@@]12N=C(c3ccc(OCCCO)cc3)O[C@@H]1c1ccccc1N(C)C2=O`: the z-score is 1.12 (inactive) in [1]; 33.2 (active) in assay [3]; 32.3 (active) in [4]; 2.02 (inactive) in assay [5]; 3.46 (inactive) in [6]; 0.368 in [7]. Moreover, the z-score in assay [8] is -2.99 (inactive); in assay [9], -0.963 (inactive); in [10], -1.85; in assay [11], -0.588; in assay [12], 0.596; in [13], -1.33. The z-score in assay [14] was -1.79; in [15], -2.61; in assay [16], 0.0239; in assay [17], 1.51 (inactive); in assay [18], -1.12; in [19] it was -0.767. In addition, the z-score in assay [20] is -0.0732 (inactive). The compound further registered a composite z-score in [2] of 0.349.
For the compound `CCCCC(CC)C(O)C1C=CC2C(=O)N(Cc3ccccc3)C(=O)C2N1n1cnnc1` (stereo not given), the z-score is -1.5 (inactive) in [1]; 0.218 (inactive) in assay [3]; 0.0653 (inactive) in assay [4]; 0.604 (inactive) in assay [5]; 0.411 (inactive) in assay [6]; -0.908 in assay [7]. Further, the z-score in assay [8] was -0.132 (inactive); in assay [9] it was -0.476 (inactive); in [10], -0.99; in assay [11], -0.682; in [12] it was -0.498; in [13] it was -0.391. Also, the z-score in assay [14] is -0.165; in [15] it was -0.208; in [16], -0.522; in assay [17] it was -1.48 (inactive); in assay [18] it was 0.447; in assay [19], 0.533. In addition, in [20], the z-score was -0.56 (inactive). For the same compound, the composite z-score in assay [2] came out at 0.0903.
For `C=CCN1C(=O)[C@]2(O[C@H](CCn3cc([C@H](O)c4ccccc4)nn3)[C@@H]([Si](C)(C)c3ccc(OC)cc3)[C@@H]2C)c2cc(N3CCC3=O)ccc21`, the z-score in assay [1] was 0.894 (inactive); in assay [3] it was 3.76 (inactive); in assay [4], 1.05 (inactive); in assay [5], 2.62 (inactive); in assay [6] it was 0.721 (inactive); in assay [7], 2.02. The z-score in assay [8] is 0.632 (inactive); in assay [9], -0.709 (inactive); in assay [10] it was -1.74; in assay [11], -0.668; in assay [12] it was 0.87; in assay [13], -1.39. In addition, the z-score in assay [14] was -2.05; in assay [15] it was -2.95; in assay [16], 2.75; in [17], 0.85 (inactive); in [18], -0.949; in assay [19], 0.507. For the same compound, the z-score in assay [20] was -1.71 (inactive). Besides, in assay [2], the composite z-score was determined as 0.188.
